Laboratory results from PubChem BioAssay (NCI).
The panel holds about 83,000 compounds, 20% with a hit somewhere; the sample as a whole holds those more often.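 Treatment: one concentration, 48 hours, 96-well format. Scoring: percent growth, with anything below 10 considered active.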 Active and inactive are the calls of the source.

Assays:
Assay in all cases: NCI-60 one-dose screen, 48 h (100 = growth as untreated, 0 = no growth, -100 = all killed)
Settings in all cases: 10 µM unless noted
[1] = tested on: NCI-H23 lung
[2] = tested on: NCI-H226 lung
[3] = tested on: NCI-H322M lung
[4] = tested on: HOP-62 NSCLC
[5] = tested on: NCI-H460 lung
[6] = tested on: HOP-92 NSCLC
[7] = tested on: NCI-H522 lung
[8] = tested on: A549/ATCC NSCLC
[9] = tested on: 786-0 renal
[10] = tested on: COLO 205 colon
[11] = tested on: DU-145 prostate
[12] = tested on: K-562 leukemia
[13] = tested on: MALME-3M melanoma
[14] = tested on: MDA-MB-231 breast
[15] = tested on: RXF 393 renal
[16] = tested on: SF-268 CNS
[17] = tested on: SF-295 CNS
[18] = tested on: SF-539 CNS
[19] = tested on: UACC-257 melanoma
[20] = tested on: M14 melanoma

Measured: growth

CC(=O)O[C@H]1C(=O)[C@@]2(C)[C@H]([C@H](OC(=O)c3ccccc3)[C@]3(O)C[C@H](OC(=O)[C@H](OC(=O)OC[C@@H]4COC(C)(C)O4)[C@@H](NC(=O)c4ccccc4)c4ccccc4)C(C)=C1C3(C)C)[C@]1(OC(C)=O)CO[C@@H]1C[C@@H]2O
inactive: [1] 19.9% | [2] 60.4% | [3] 14.4% | [4] 19.3% | [6] 64.6% | [8] 11.9% | [9] 19.4% | [12] 13.8% | [13] 28.9% | [16] 32% | [19] 50.1%
active: [5] 3.59% | [7] 1.08% | [10] -28.4% | [11] 6.23% | [14] 2.49% | [15] -9.73% | [17] -7.77% | [18] -9.82% | [20] -20%

Cc1ccc(S(=O)(=O)C(Cl)(Cl)Cl)cc1
inactive: [1] 98.3% | [2] 80.4% | [3] 105% | [4] 90.2% | [5] 104% | [6] 82.3% | [7] 76.2% | [8] 77.2% | [9] 88.5% | [10] 99.4% | [11] 109% | [12] 93.3% | [13] 92.5% | [14] 95.8% | [15] 102% | [16] 97.5% | [17] 91.1% | [18] 99.9% | [19] 86.1% | [20] 94.6%

CO[C@H]1CC[C@@]2(C)C(=CC[C@@H]3[C@@H]2CC[C@]2(C)C(=O)C(=O)C[C@@H]32)C1
inactive: [1] 99.5% | [2] 96.1% | [3] 120% | [4] 106% | [5] 102% | [6] 83.7% | [7] 98% | [8] 111% | [9] 107% | [10] 118% | [11] 116% | [12] 101% | [13] 111% | [14] 103% | [15] 26.3% | [16] 103% | [17] 110% | [18] 104% | [19] 120% | [20] 102%

Cc1c(NS(=O)(=O)c2ccccc2)ccc([N+](=O)[O-])c1Cl
active: [6] -9.14%
inactive: [1] 58.6% | [2] 62.7% | [3] 102% | [4] 95.1% | [5] 67% | [7] 55.7% | [8] 58.6% | [9] 41.1% | [10] 109% | [11] 94% | [12] 74.4% | [13] 35.3% | [14] 84.8% | [15] 77% | [16] 75.9% | [17] 31% | [18] 67.4% | [19] 59.5% | [20] 70.4%

CC[C@H](C)[C@H](NC(=O)[C@H]1CCCCN1C)C(=O)N(C)[C@H](C[C@@H](O)c1nc(C(=O)N[C@@H](Cc2ccccc2)C[C@H](C)C(=O)O)cs1)C(C)C
active: [7] -18%
inactive: [1] 94.8% | [2] 99% | [3] 105% | [4] 82.4% | [5] 95.6% | [6] 57.8% | [8] 87.1% | [9] 90.2% | [10] 83.6% | [11] 112% | [12] 42.1% | [13] 77.6% | [14] 95.2% | [15] 96.9% | [16] 88.2% | [17] 90.6% | [18] 83.6% | [19] 76.1% | [20] 64.5%

CCCCC1(CCC)C(=O)NC(=S)NC1=O
inactive: [1] 100% | [2] 106% | [3] 112% | [4] 99.6% | [5] 108% | [6] 71.4% | [7] 81.7% | [8] 125% | [9] 93.8% | [10] 112% | [11] 119% | [12] 121% | [13] 119% | [14] 113% | [15] 195% | [16] 107% | [17] 102% | [18] 94.9% | [19] 131% | [20] 106%

CC(=O)Nc1ccc(NC(=O)c2ccc([As](O)O)cc2)cc1
inactive: [1] 103% | [2] 116% | [3] 118% | [4] 131% | [5] 104% | [6] 112% | [8] 114% | [9] 107% | [10] 108% | [11] 108% | [12] 33.1% | [13] 113% | [14] 88.3% | [15] 47.6% | [16] 109% | [17] 118% | [18] 88.8% | [19] 104% | [20] 101%
active: [7] -2.06%
